PubChem BioAssay (NCATS)
Records with an inconclusive call do not appear. Unmarked numbers belong to inactive results. Activity calls are given as the source filed them. Calls follow the shape of the dose curve; as a rule, active = well fitted cell-killing curve with a large enough effect; inconclusive = small, poorly fitted or top-dose-only effect, or effect the other way; inactive = no such curve, though single readings can be large or run the other way.

Tests used:
[1] = Quantitative High-Throughput drug screen in 47 multiple myeloma cell lines against the NCATS MIPE library collection: MM1R_ATCC cell viability assay (AID 1918981); also: nearly all actives have a fitted effect of over 35% in size
Procedure, shortened: (§1)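 Myeloma cells (500/well) treated with MIPE 4.0 compounds for 48 h at 37 °C, 5% CO2. Viability read as ATP via CellTiter-Glo luminescence after 5 min at RT; DMSO-only wells = 100%, media-only = 0% viability.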

[2] = Quantitative High-Throughput drug screen in 47 multiple myeloma cell lines against the NCATS MIPE library collection: KMS28PE_JCRB cell viability assay (AID 1918983); also: nearly all actives have a fitted effect of over 35% in size
Procedure, shortened: as §1

[3] = Quantitative High-Throughput drug screen in 47 multiple myeloma cell lines against the NCATS MIPE library collection: OCIMY7_PLB cell viability assay (AID 1918987); conditions: OCI-MY7 myeloma viability, CellTiter-Glo ATP, 48 h; viability (% of DMSO): at 45.8 µM (top of the series); also: nearly all actives have a fitted effect of over 65% in size
Procedure, shortened: as §1

[4] = Quantitative High-Throughput drug screen in 47 multiple myeloma cell lines against the NCATS MIPE library collection: OPM1_PLB cell viability assay (AID 1918989); also: nearly all actives have a fitted effect of over 40% in size
Procedure, shortened: as §1

[5] = Quantitative High-Throughput drug screen in 47 multiple myeloma cell lines against the NCATS MIPE library collection: SKMM1_PLB cell viability assay (AID 1919863); conditions: SKMM1 myeloma viability, CellTiter-Glo ATP, 48 h; viability: hits give low values; also: nearly all actives have a fitted effect of over 35% in size
Procedure, shortened: as §1

[6] = Quantitative High-Throughput drug screen in 47 multiple myeloma cell lines against the NCATS MIPE library collection: U266_ATCC cell viability assay (AID 1919864); also: nearly all actives have a fitted effect of over 35% in size
Procedure, shortened: as §1

[7] = Quantitative High-Throughput drug screen in 47 multiple myeloma cell lines against the NCATS MIPE library collection: XG1_PLB cell viability assay (AID 1919866); also: nearly all actives have a fitted effect of over 35% in size
Procedure, shortened: as §1

[8] = Quantitative High-Throughput drug screen in 47 multiple myeloma cell lines against the NCATS MIPE library collection: PE2_PLB cell viability assay (AID 1919869); also: nearly all actives have a fitted effect of over 35% in size
Procedure, shortened: as §1

[9] = Quantitative High-Throughput drug screen in 47 multiple myeloma cell lines against the NCATS MIPE library collection: RPMI8226_ATCC cell viability assay (AID 1919871); also: nearly all actives have a fitted effect of over 30% in size
Procedure, shortened: as §1

[10] = Quantitative High-Throughput drug screen in 47 multiple myeloma cell lines against the NCATS MIPE library collection: KMS11_JCRBsus cell viability assay (AID 1919873); also: nearly all actives have a fitted effect of over 50% in size
Procedure, shortened: as §1

[11] = Quantitative High-Throughput drug screen in 47 multiple myeloma cell lines against the NCATS MIPE library collection: KMS34_JCRB cell viability assay (AID 1918985); also: nearly all actives have a fitted effect of over 40% in size
Procedure, shortened: as §1

[12] = Quantitative High-Throughput drug screen in 47 multiple myeloma cell lines against the NCATS MIPE library collection: OCIMY5_PLB cell viability assay (AID 1918988); also: nearly all actives have a fitted effect of over 65% in size
Procedure, shortened: as §1

[13] = Quantitative High-Throughput drug screen in 47 multiple myeloma cell lines against the NCATS MIPE library collection: VP6_DJ cell viability assay (AID 1919867); also: nearly all actives have a fitted effect of over 40% in size
Procedure, shortened: as §1

[14] = Quantitative High-Throughput drug screen in 47 multiple myeloma cell lines against the NCATS MIPE library collection: PCM6_Riken cell viability assay (AID 1919870); also: nearly all actives have a fitted effect of over 30% in size
Procedure, shortened: as §1

[15] = Quantitative High-Throughput drug screen in 47 multiple myeloma cell lines against the NCATS MIPE library collection: KMS28BM_JCRB cell viability assay (AID 1919874); also: nearly all actives have a fitted effect of over 35% in size
Procedure, shortened: as §1

[16] = Quantitative High-Throughput drug screen in 47 multiple myeloma cell lines against the NCATS MIPE library collection: OPM2_DSMZ cell viability assay (AID 1919872); also: nearly all actives have a fitted effect of over 30% in size
Procedure, shortened: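 qHTS of the MIPE 4.0 collection: 500 myeloma cells/well, 48 h drug exposure at 37C in 5% CO2, then CellTiter-Glo for 5 min at room temperature before luminescence reading.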

[17] = Quantitative High-Throughput drug screen in 47 multiple myeloma cell lines against the NCATS MIPE library collection: XG6_PLB cell viability assay (AID 1919865); also: nearly all actives have a fitted effect of over 40% in size
Procedure, shortened: as §1

[18] = Quantitative High-Throughput drug screen in 47 multiple myeloma cell lines against the NCATS MIPE library collection: UTMC2_PLB cell viability assay (AID 1919868); conditions: CellTiter-Glo ATP luminescence, 48 h; viability (% of DMSO control): at 45.8 µM (top of the series); also: nearly all actives have a fitted effect of over 55% in size
Procedure, shortened: as §1
Potency is read from the fitted curve at half-maximal effect.

SMILES | Potency [1] | Potency [2] | Potency [3] | Potency [4] | viability [5] [%] | Potency [6] | Potency [7] | Potency [8] | Potency [9] | Potency [10] | Potency [11] | Potency [12] | Potency [13] | Potency [14] | Potency [15] | Potency [16] | Potency [5] | Potency [17] | Potency [18]
CN(C)c1nc(Cc2ccc(NC(=O)c3ccc(C(F)(F)F)cc3)cc2)nc(N(C)C)c1CC(=O)O | 9.35 µM (active) | 5.26 µM (active) | inactive | inactive | 127 | inactive | inactive | inactive | 6.62 µM (active) | inactive | – | – | – | – | – | – | – | – | –
C[C@@H]1CC=CC=CC=CC=C[C@@H](O[C@@H]2O[C@H](C)[C@@H](O)[C@H](N)[C@H]2O)C[C@@H]2O[C@](O)(C[C@@H](O)C[C@@H]3O[C@@H]3C=CC(=O)O1)C[C@H](O)[C@@H]2C(=O)O | 14.8 µM (active) | 14.8 µM (active) | 2.96 µM (active) | 16.6 µM (active) | – | – | 4.69 µM (active) | 9.35 µM (active) | – | 16.6 µM (active) | 18.7 µM (active) | 11.8 µM (active) | 10.5 µM (active) | 16.6 µM (active) | 20.9 µM (active) | – | – | – | –
Cn1c(=O)c(Oc2ccc(F)cc2F)cc2cnc(NC3CCOCC3)nc21 | 7.43 µM (active) | inactive | – | – | – | inactive | – | – | – | – | 1.32 µM (active) | 18.7 µM (active) | – | – | inactive | inactive | – | – | –
O=C(Nc1cccc(Cl)c1)Nc1ncc(CCNc2ncnc3ccsc23)s1 | 5.9 µM (active) | 5.9 µM (active) | 0.264 µM (active) | 6.62 µM (active) | – | 16.6 µM (active) | 1.32 µM (active) | 4.18 µM (active) | 5.9 µM (active) | 11.8 µM (active) | 6.62 µM (active) | 0.833 µM (active) | – | 5.26 µM (active) | – | – | 3.32 µM (active) | 4.18 µM (active) | 0.372 µM (active)
CN(C(Cc1ccc(OS(=O)(=O)c2cccc3cnccc23)cc1)C(=O)N1CCN(c2ccccc2)CC1)S(=O)(=O)c1cccc2cnccc12 (centres undefined) | 16.6 µM (active) | 10.5 µM (active) | 4.69 µM (active) | 3.72 µM (active) | – | 13.2 µM (active) | – | – | 5.26 µM (active) | – | – | 13.2 µM (active) | 3.72 µM (active) | – | 14.8 µM (active) | – | – | 13.2 µM (active) | 6.62 µM (active)
CCC(=C(CC)c1ccc(O)cc1)c1ccc(O)cc1 | 14.8 µM (active) | 18.7 µM (active) | – | – | – | – | 14.8 µM (active) | 18.7 µM (active) | 29.6 µM (active) | 14.8 µM (active) | 23.5 µM (active) | 20.9 µM (active) | 18.7 µM (active) | 18.7 µM (active) | 16.6 µM (active) | 26.4 µM (active) | 14.8 µM (active) | 20.9 µM (active) | –
O=C(CC12CC3CC(CC(C3)C1)C2)Nc1cccc2nc(NCCNCCO)ccc12 | 20.9 µM (active) | 16.6 µM (active) | – | 7.43 µM (active) | – | 23.5 µM (active) | 2.96 µM (active) | 7.43 µM (active) | – | – | 26.4 µM (active) | 11.8 µM (active) | 4.69 µM (active) | 7.43 µM (active) | – | – | 16.6 µM (active) | 1.18 µM (active) | 3.32 µM (active)
COc1c(C)c2c(c(O)c1CC=C(C)CCC(=O)O)C(=O)OC2 | 11.8 µM (active) | 4.69 µM (active) | 4.69 µM (active) | 11.8 µM (active) | – | 8.33 µM (active) | – | 3.32 µM (active) | 7.43 µM (active) | – | – | 7.43 µM (active) | 5.9 µM (active) | inactive | 2.64 µM (active) | 11.8 µM (active) | – | 3.32 µM (active) | –
CNc1nc(Nc2ccc(C(=O)N3CCOCC3)cc2OC)ncc1Cl | 5.9 µM (active) | inactive | inactive | inactive | 112 | inactive | 16.6 µM (active) | – | – | inactive | – | 14.8 µM (active) | – | 16.6 µM (active) | inactive | inactive | – | – | –
O=C(CO)N1CCC(c2[nH]nc(-c3ccc(Cl)cc3)c2-c2ccncn2)CC1 | 0.662 µM (active) | 0.332 µM (active) | – | 3.32 µM (active) | – | inactive | inactive | – | inactive | – | inactive | – | 1.05 µM (active) | – | – | inactive | 0.59 µM (active) | – | –
CN1CCc2c(n(Cc3ccc(C(=O)NO)cc3)c3ccccc23)C1 | 18.7 µM (active) | 14.8 µM (active) | 4.18 µM (active) | – | – | 26.4 µM (active) | – | 20.9 µM (active) | – | 18.7 µM (active) | 16.6 µM (active) | 16.6 µM (active) | 13.2 µM (active) | 20.9 µM (active) | 18.7 µM (active) | – | 5.9 µM (active) | 14.8 µM (active) | –
COc1cc2ncnc(Nc3cc(Br)c(O)c(Br)c3)c2cc1OC | 0.0418 µM (active) | 1.48 µM (active) | 0.0042 µM (active) | 2.35 µM (active) | – | – | 0.0074 µM (active) | 0.0833 µM (active) | 8.33 µM (active) | – | 6.62 µM (active) | 0.0023 µM (active) | 0.0148 µM (active) | 0.0332 µM (active) | – | – | 0.0469 µM (active) | 0.0047 µM (active) | 0.526 µM (active)
